Reference: PubChem BioAssay (Tox21)
Records with an inconclusive call do not appear. Values without a mark were called inactive. Activity calls are given as the source filed them. Calls follow the shape of the dose curve; as a rule, active = well fitted cell-killing curve with a large enough effect in the repeat runs; inconclusive = weak or mixed curves, or effect the other way; inactive = flat fitted curve, though single readings scatter.

Test: qHTS RealTime-Glo MT Cell Viability Assay in HepG2 cells - 40 hour (AID 1224870); also: nearly all actives have a fitted effect of over 50% in size
Conditions: RealTime-Glo luminescence; series mostly up to 76.8 µM; activity change, negative = cytotoxic: at the top concentration
Excerpt: National Center for Advancing Translational Sciences [NCATS]
NIH Chemical Genomics Center [NCGC]
U.S. Environmental Protection Agency [EPA]
National Institutes of Environmental Health Sciences [NIEHS]
National Toxicology Program [NTP]
U.S. Food and Drug Administration [FDA]
Measure of cell viability is critical in the cell-base assay. Analysis of cell viability is necessary for the characterization of cell responses to cytotoxic drugs and environmental stress. A RealTime-Glo MT Cell Viability Assay to monitor cell viability in real time of continues cell culture during 40 hours of compound treatment was used to screen Tox21 10K library compounds in HepG2 cells. The RealTime-Glo MT Cell Viability Assay is a nonlytic, homogeneous, bioluminescent method to measure cell viability in real time using a simple, plate-based method. The assay involves adding NanoLuc luciferase and a cell-permeant prosubstrate to cells in culture. Viable cells reduce the proprietary prosubstrate to generate a substrate for NanoLuc luciferase. This substrate diffuses from cells into the surrounding culture medium, where it is rapidly used by the NanoLuc Enzyme to produce a luminescent signal. The signal correlates with the number of viable cells, making the assay well suited for cytotoxicity studies.
Tox21 Assay Protocol Summary:
The mixture of HepG2 cell suspension and reagents were dispensed at 600cells/6 ul/well in 1536-well tissue culture treated black solid bottom plates using a Multidrop dispenser. After the assay plates were incubated at a 37 C/5% CO2 incubator for 5 hours, 23 nL of compounds dissolved in DMSO, positive and negative controls was transferred to the assay plate by a pintool work station. The plates were incubated at 37 C for 40 hours. The luminescence intensity were measured at 0h, 8h, 16h, 24h, 32h and 40h time points using ViewLux plate reader during compound treatment.
% is scaled to controls: 0 for no effect and ±100 for the full control effect; potency is read from the fitted curve at half-maximal effect.

Compound | activity change, negative = cytotoxic | Potency
O=[N+]([O-])c1c2ccccc2cc2ccccc12 | 4.32% | 
c1ccc2cc3c(cc2c1)-c1cccc2cccc-3c12 | 1.01% | 
CC1(C)CN=C(NN=C(/C=C/c2ccc(C(F)(F)F)cc2)/C=C/c2ccc(C(F)(F)F)cc2)NC1 |  | 15.5 µM (active)
Clc1ccc(C(Cl)(Cl)Cl)c(Cl)c1 | -1.14% | 
OC(c1ccc(Cl)cc1)(c1ccc(Cl)cc1)C(Cl)(Cl)Cl | -2.78% | 
[Cl][Sn]([c]1ccccc1)([c]1ccccc1)[c]1ccccc1 |  | 2.61 µM (active)
Cc1cc(N=Nc2ccccc2C)ccc1N |  | inactive
O=c1ssc(Cl)c1Cl |  | 21.9 µM (active)
CCOC(=O)c1ccccc1S(=O)(=O)NC(=O)Nc1nc(Cl)cc(OC)n1 | 0.867% | 
Clc1ccc(CCC(Cn2ccnc2)Sc2c(Cl)cccc2Cl)cc1 (stereo not given) | -21.3% [at 35.3 µM] | 
Cc1cc(C(C)(C)c2cc(C)c(O)c(C)c2)cc(C)c1O | -22.2% | 
CCCN(CC)CC1COC2(CCC(C(C)(C)C)CC2)O1 (stereo not given) | 1.07% | 
CCC(C)c1cc([N+](=O)[O-])cc([N+](=O)[O-])c1OC(=O)C=C(C)C (stereo not given) |  | 49 µM (active)
CCOc1cc(C(C)(C)C)ccc1C1COC(c2c(F)cccc2F)=N1 (stereo not given) | -7.18% [at 35.3 µM] | 
CC(C)C1CCC(Cc2ccc(Cl)cc2)C1(O)Cn1cncn1 (stereo not given) |  | 48.5 µM (active)
COP(=O)(OC)SCn1c(=O)oc2cc(Cl)cnc21 | -2.04% | 
Cc1ccc(C(=O)Cl)cc1 | -3.79% | 
CC(C)CC(C)(c1ccc(O)cc1)c1ccc(O)cc1 | -2.16% | 
BrC(Br)C(Br)(Br)Br | -3.76% | 
O=C1NCN(c2ccccc2)C12CCN(CC1COc3ccccc3O1)CC2 (stereo not given) | -11.5% [at 35.3 µM] | 

Compound | activity change, negative = cytotoxic | Potency
CCC(C)(C)C(=O)OC1=C(c2ccc(Cl)cc2Cl)C(=O)OC12CCCCC2 | 1.09% | 
N#CCCSCCC#N | -4.24% | 
ClC(Cl)=C(c1ccc(Cl)cc1)c1ccc(Cl)cc1 |  | inactive
Cc1c(Cl)c(=O)oc2cc(OP(=O)(OCCCl)OCCCl)ccc12 | -9.94% [at 35.3 µM] | 
Clc1ccc(-c2ccc(Cl)c(Cl)c2Cl)c(Cl)c1Cl | 0.882% | 
C=CCC1=C(C)C(OC(=O)C2C(C=C(C)C)C2(C)C)CC1=O (stereo not given) | 16.8% | 
CCC[CH2][Sn]([CH2]CCC)([CH2]CCC)[O]C(=O)c1ccccc1 |  | 0.389 µM (active)
FC(F)(F)c1cccc(C2=CCN(CCc3ccc4ccccc4c3)CC2)c1 | 2.38% [at 35.3 µM] | 
Clc1ccc(C(c2ccc(Cl)cc2)C(Cl)(Cl)Cl)cc1 |  | inactive
Brc1c(Br)c(Br)c(Oc2c(Br)c(Br)c(Br)c(Br)c2Br)c(Br)c1Br | -6.21% [at 15.8 µM] | 
Cc1ccc(OP(=O)(Oc2ccccc2)Oc2ccccc2)cc1 | 0.39% | 
CC(C)CCCCCOC(=O)c1ccccc1C(=O)OCCCCCC(C)C | -13.3% | 
CCN(CC)C(=S)[S-].CCN(CC)C(=S)[S-].[Zn+2] |  | 10.9 µM (active)
O=[N+]([O-])c1ccc2ccc3cccc4ccc1c2c34 | -6.92% | 
CCCCCCCCCCCCCN1CC(C)OC(C)C1 (stereo not given) | -0.0355% | 
CC(C)(C)C(O)C(Oc1ccc(-c2ccccc2)cc1)n1cncn1 (stereo not given) | 8.84% | 
S=C(SSC(=S)N1CCCCC1)N1CCCCC1 |  | 0.213 µM (active)
CCCCN(CCCC)C(=S)[S-].CCCCN(CCCC)C(=S)[S-].[Zn+2] |  | 24.5 µM (active)
C=COCCCl | 10.7% | 
N#Cc1c(-c2ccc(Cl)cc2)[nH]c(C(F)(F)F)c1Br | -28.9% | 
